Experimental data: PubChem BioAssay (NCATS)
Inconclusive results are not listed. A call without a number means that no potency is given here. Unmarked numbers belong to inactive results. Active and inactive are the calls of the source. The call rests on the fitted dose curve; in most records, active means well fitted cell-killing curve with a large enough effect; inconclusive means small, poorly fitted or top-dose-only effect, or effect the other way; inactive means flat fitted curve, though single readings scatter.

Columns and labels:
Experiment in all cases: Primary qHTS to identify gynecologic anti-cancer compounds using libraries of approved drugs and bioactive compounds (AID 1345084); further: nearly all actives have a fitted effect of over 55% in size
C33A = details: Gynecologic cancer cell panel viability, ATPlite luminescence, 48 h; series mostly up to 57.5 µM
In short: (§1)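 In this quantitative HTS, cell killing is estimated from loss of ATP-dependent luciferase light. Cells see five compound concentrations over a 48 h exposure.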

CAOV3 = details: Gynecologic cancer cell panel viability, ATPlite luminescence, 48 h; series mostly up to 57.5 µM
In short: as §1

CASKI = details: Gynecologic cancer cell panel viability, ATPlite luminescence, 48 h; series mostly up to 57.5 µM
In short: as §1

Es-2 = details: Gynecologic cancer cell panel viability, ATPlite luminescence, 48 h; series mostly up to 57.5 µM
In short: as §1

HeLa = details: Gynecologic cancer cell panel viability, ATPlite luminescence, 48 h; series mostly up to 57.5 µM
In short: as §1

Hek293T = details: Gynecologic cancer cell panel viability, ATPlite luminescence, 48 h, control line for the selectivity index; series mostly up to 57.5 µM
In short: as §1

JEG-3 = details: Gynecologic cancer cell panel viability, ATPlite luminescence, 48 h; series mostly up to 57.5 µM
In short: as §1

OV90 = details: Gynecologic cancer cell panel viability, ATPlite luminescence, 48 h; series mostly up to 57.5 µM
In short: as §1

PA-1 = details: Gynecologic cancer cell panel viability, ATPlite luminescence, 48 h; series mostly up to 57.5 µM
In short: as §1

SKOV3 = details: Gynecologic cancer cell panel viability, ATPlite luminescence, 48 h; series mostly up to 57.5 µM
In short: as §1

Tov-21-G = details: Gynecologic cancer cell panel viability, ATPlite luminescence, 48 h; series mostly up to 57.5 µM
In short: as §1

Tov112D = details: Gynecologic cancer cell panel viability, ATPlite luminescence, 48 h; series mostly up to 57.5 µM
In short: as §1
Potency means the concentration at half of the fitted maximal effect.

CC1(c2nc3c(C(N)=O)cccc3[nH]2)CCCN1 (stereo unspecified)
Potency (C33A): inactive
Potency (CAOV3): inactive
Potency (CASKI): inactive
Potency (Es-2): inactive
Potency (HeLa): inactive
Potency (Hek293T): inactive
Potency (JEG-3): inactive
Potency (OV90): inactive
Potency (PA-1): inactive
Potency (SKOV3): inactive
Potency (Tov-21-G): inactive
Potency (Tov112D): inactive

CC1(C)CC[C@]2(C(=O)O[C@@H]3O[C@H](CO[C@@H]4O[C@H](CO)[C@@H](O)[C@H](O)[C@H]4O[C@@H]4O[C@H](CO)[C@@H](O)[C@H](O)[C@H]4O)[C@@H](O)[C@H](O[C@@H]4O[C@H](CO)[C@@H](O)[C@H](O)[C@H]4O)[C@H]3O)CC[C@]3(C)C(=CCC4[C@@]5(C)CC[C@@H](O)[C@@](C)(C(=O)O[C@@H]6O[C@H](CO)[C@@H](O)[C@H](O)[C@H]6O)C5CC[C@]43C)[C@@H]2C1 (stereo partly specified)
activity change, negative = cytotoxicity (C33A): -23% [at 6.55 µM]
activity change, negative = cytotoxicity (CAOV3): 2.18% [at 6.55 µM]
activity change, negative = cytotoxicity (CASKI): -2.18% [at 6.55 µM]
activity change, negative = cytotoxicity (Es-2): 0.72% [at 6.55 µM]
activity change, negative = cytotoxicity (HeLa): 5.19% [at 6.55 µM]
activity change, negative = cytotoxicity (Hek293T): 16.4% [at 6.55 µM]
activity change, negative = cytotoxicity (JEG-3): -0.894% [at 6.55 µM]
activity change, negative = cytotoxicity (OV90): -0.699% [at 6.55 µM]
activity change, negative = cytotoxicity (PA-1): 5.56% [at 6.55 µM]
activity change, negative = cytotoxicity (SKOV3): -6.61% [at 6.55 µM]
activity change, negative = cytotoxicity (Tov-21-G): -1.95% [at 6.55 µM]
activity change, negative = cytotoxicity (Tov112D): -1.22% [at 6.55 µM]

CCOc1cc(C)c(Cl)cc1S(=O)(=O)n1cnc2ccccc21
Potency (C33A): inactive
Potency (CAOV3): inactive
Potency (CASKI): inactive
Potency (Es-2): inactive
Potency (HeLa): inactive
Potency (Hek293T): inactive
Potency (JEG-3): inactive
Potency (OV90): inactive
Potency (PA-1): inactive
Potency (SKOV3): inactive
Potency (Tov-21-G): inactive
Potency (Tov112D): inactive

CC(=O)O[C@]1(C(C)=O)CC[C@H]2[C@@H]3C[C@H](C)C4=CC(=O)C=C[C@]4(C)[C@@]3(F)[C@@H](O)C[C@@]21C
Potency (C33A): inactive
Potency (CAOV3): inactive
Potency (CASKI): inactive
Potency (Es-2): inactive
Potency (HeLa): inactive
Potency (Hek293T): inactive
Potency (JEG-3): inactive
Potency (OV90): inactive
Potency (PA-1): inactive
Potency (SKOV3): inactive
Potency (Tov-21-G): inactive
Potency (Tov112D): inactive

COc1c/c(=C2\C=c3ccccc3=N2)[nH]/c1=C\c1[nH]c(C)cc1C
Potency (C33A): 1.41 µM (active)
Potency (CAOV3): 10 µM (active)
Potency (CASKI): 12.6 µM (active)
Potency (Es-2): 2.51 µM (active)
Potency (HeLa): 10 µM (active)
Potency (Hek293T): 6.31 µM (active)
Potency (JEG-3): 7.94 µM (active)
Potency (OV90): 2.24 µM (active)
Potency (PA-1): 2 µM (active)
Potency (SKOV3): 10 µM (active)
Potency (Tov-21-G): 14.1 µM (active)
Potency (Tov112D): 3.55 µM (active)

CCCOC(c1cc2nccc(C(=O)O)c2[nH]1)c1ccccc1Cl (stereo unspecified)
Potency (C33A): inactive
Potency (CAOV3): inactive
Potency (CASKI): inactive
Potency (Es-2): inactive
Potency (HeLa): inactive
Potency (Hek293T): inactive
Potency (JEG-3): inactive
Potency (OV90): inactive
Potency (PA-1): inactive
Potency (SKOV3): inactive
Potency (Tov-21-G): inactive
Potency (Tov112D): inactive

O=C(NCc1cccc(O)c1)c1cc2cc(F)ccc2[nH]1
Potency (C33A): inactive
Potency (CAOV3): inactive
Potency (CASKI): inactive
Potency (Es-2): inactive
Potency (HeLa): inactive
Potency (Hek293T): inactive
Potency (JEG-3): inactive
Potency (OV90): inactive
Potency (PA-1): inactive
Potency (SKOV3): inactive
Potency (Tov-21-G): inactive
Potency (Tov112D): inactive

COC(=O)[C@@H](O)[C@H]1[C@@]2(C)CC3(O)[C@@H](C(=O)[C@H]2O)[C@]24O[C@]25CC(=O)O[C@@H](c2ccoc2)[C@]5(C)CCC4[C@]13C (stereo partly specified)
Potency (C33A): inactive
Potency (CAOV3): inactive
Potency (CASKI): inactive
Potency (Es-2): inactive
Potency (HeLa): inactive
Potency (Hek293T): inactive
Potency (JEG-3): inactive
Potency (OV90): inactive
Potency (PA-1): inactive
Potency (SKOV3): inactive
Potency (Tov-21-G): inactive
Potency (Tov112D): inactive

O=C(O)c1cc(I)ccc1NC(=O)[C@H](Cc1ccccc1)NCc1ccccc1
Potency (C33A): inactive
Potency (CAOV3): inactive
Potency (CASKI): inactive
Potency (Es-2): inactive
Potency (HeLa): inactive
Potency (Hek293T): inactive
Potency (JEG-3): inactive
Potency (OV90): inactive
Potency (PA-1): inactive
Potency (SKOV3): inactive
Potency (Tov-21-G): inactive
Potency (Tov112D): inactive

CC1(O)CC(O)C2(O)C=COC(O[C@@H]3O[C@H](CO)[C@@H](O)[C@H](O)[C@H]3O)C12 (stereo partly specified)
Potency (C33A): inactive
Potency (CAOV3): inactive
Potency (CASKI): inactive
Potency (Es-2): inactive
Potency (HeLa): inactive
Potency (Hek293T): inactive
Potency (JEG-3): inactive
Potency (OV90): inactive
Potency (PA-1): inactive
Potency (SKOV3): inactive
Potency (Tov-21-G): inactive
Potency (Tov112D): inactive

Cc1ccc(F)cc1C(=O)Nc1ccc(C(=O)N2Cc3cccn3Cc3ccccc32)c(Cl)c1
Potency (C33A): inactive
Potency (CAOV3): inactive
Potency (CASKI): inactive
Potency (Es-2): inactive
Potency (HeLa): inactive
Potency (Hek293T): inactive
Potency (JEG-3): inactive
Potency (OV90): inactive
Potency (PA-1): inactive
Potency (SKOV3): inactive
Potency (Tov-21-G): inactive
Potency (Tov112D): inactive

CC(C)(C)c1cc(Br)cc([C@H](CC(=O)O)NC(=O)CNC(=O)c2cc(O)cc(NC3=NCC(O)CN3)c2)c1 (stereo partly specified)
Potency (C33A): inactive
Potency (CAOV3): inactive
Potency (CASKI): inactive
Potency (Es-2): inactive
Potency (HeLa): inactive
Potency (Hek293T): inactive
Potency (JEG-3): inactive
Potency (OV90): inactive
Potency (PA-1): inactive
Potency (SKOV3): inactive
Potency (Tov-21-G): inactive
Potency (Tov112D): inactive

COC1CC(O[C@H]2CC[C@@]3(C)C(=CC[C@]4(O)C3[C@H](OC(C)=O)[C@@H](OC(=O)c3ccccc3)[C@]3(C)[C@@H](C(C)=O)CC[C@@]34O)C2)OC(C)C1OC1CC(OC)C(OC2CC(OC)C(OC3OC(C)C(OC4OC(CO)C(O)C(O)C4O)C(OC)C3O)C(C)O2)C(C)O1 (stereo partly specified)
activity change, negative = cytotoxicity (C33A): -6.27% [at 6.55 µM]
activity change, negative = cytotoxicity (CAOV3): -1.71% [at 6.55 µM]
activity change, negative = cytotoxicity (CASKI): -17.5% [at 6.55 µM]
activity change, negative = cytotoxicity (Es-2): 3.59% [at 6.55 µM]
activity change, negative = cytotoxicity (HeLa): -1.12% [at 6.55 µM]
activity change, negative = cytotoxicity (Hek293T): -1.35% [at 6.55 µM]
activity change, negative = cytotoxicity (JEG-3): -8.02% [at 6.55 µM]
activity change, negative = cytotoxicity (OV90): 7.55% [at 6.55 µM]
activity change, negative = cytotoxicity (PA-1): -5.59% [at 6.55 µM]
activity change, negative = cytotoxicity (SKOV3): 11% [at 6.55 µM]
activity change, negative = cytotoxicity (Tov-21-G): -0.609% [at 6.55 µM]
activity change, negative = cytotoxicity (Tov112D): 2.04% [at 6.55 µM]
